Results filed as inconclusive are left out. Calls of active or inactive are those of the source. Calls follow the shape of the dose curve; as a rule, active = well fitted inhibition curve with a large enough effect; inconclusive = small, poorly fitted or top-dose-only effect; inactive = flat fitted curve, though single readings scatter.
Tests used:
Experiment in all cases: qHTS profiling for inhibitors of Plasmodium falciparum proliferation (AID 504749); also: nearly all actives have a fitted effect of over 60% in size
Details in all cases: P. falciparum in erythrocytes, SYBR Green DNA, 72 h; series mostly up to 28.7 µM
[1] = system: CP315
Method in brief: (§1)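 P. falciparum-infected erythrocytes (0.3% parasitemia, 2.5% hematocrit) incubated with compound 72 h at 37 C, 5% CO2. Parasite DNA detected by SYBR Green after lysis, overnight at room temperature; normalised to 0.29 uM artemisinin and DMSO.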

[2] = system: CP325
Method in brief: as §1

[3] = system: CP329
Method in brief: as §1

[4] = system: CP335
Method in brief: as §1

[5] = system: DFO2036
Method in brief: as §1

[6] = system: DIV14
Method in brief: as §1

[7] = system: DIV17
Method in brief: as §1

[8] = system: DIV30
Method in brief: as §1

[9] = system: Dd2
Method in brief: as §1

[10] = system: ECU
Method in brief: as §1

[11] = system: FAB9
Method in brief: as §1

[12] = system: GB4
Method in brief: as §1

[13] = system: HB3
Method in brief: as §1

[14] = system: ICS
Method in brief: as §1

[15] = system: JCK
Method in brief: as §1

[16] = system: N140
Method in brief: as §1

[17] = system: P93_24
Method in brief: as §1

[18] = system: P94_40
Method in brief: as §1

[19] = system: PAD
Method in brief: as §1

[20] = system: PC15
Method in brief: as §1

Measured: Potency

O=C(Cn1ccnc1[N+](=O)[O-])NCCO
inactive: all assays above

NS(=O)(=O)c1ccc(NC(=O)CCC(=O)O)cc1
inactive: all assays above

CCN(CC)CC1CCCCN1CC(=O)N1c2ccccc2C(=O)Nc2cccnc21 (stereo not given)
inactive: all assays above

CCCCCC(N)=O
inactive: all assays above

O=C(CCBr)N1CCN(C(=O)CCBr)CC1
inactive: all assays above

NS(=O)(=O)c1cc2c(cc1C(F)(F)F)NCNS2(=O)=O
inactive: all assays above

CC(C)C[C@@H](N)C(=O)O
inactive: all assays above

CC(=O)Oc1cccc(C)c1
inactive: all assays above

CC(C(=O)O)c1ccc2c(c1)Cc1cccnc1O2 (stereo not given)
inactive: all assays above

O=c1[nH]c2cc(C(F)(F)F)c(N3CCOCC3)cc2n(CP(=O)(O)O)c1=O
inactive: all assays above

O=C(O)Cc1cn(-c2ccccc2)nc1-c1ccc(Cl)cc1
inactive: all assays above

CCOc1ccc(C(=O)OCCN(CC)CC)cc1
inactive: all assays above

CCN(CC)CCc1nc(-c2ccccc2)no1
inactive: all assays above

O=c1[nH]cnc2nc[nH]c12
inactive: all assays above

C[C@@H](N)C(=O)O
inactive: all assays above

CCc1cccc(CC)c1NC(=O)CN(CC(=O)O)CC(=O)O
inactive: all assays above

O=C(O)c1ccccc1OP(=O)(O)O
inactive: all assays above

O=C(NCN1CCOCC1)c1cnccn1
inactive: all assays above

CC(N)CCCC(C)(C)O (stereo not given)
inactive: all assays above

CCS(=O)(=O)CCn1c([N+](=O)[O-])cnc1C
inactive: all assays above

CCCCCCCC(=O)OCC(COC(=O)CCCCCCC)OC(=O)CCCCCCC
inactive: all assays above

CCOC(=O)c1cccnc1
inactive: all assays above

CCCCCCCC(=O)OCC(O)CO (stereo not given)
inactive: all assays above

O=C(O)CNC(=O)c1ccccc1I
inactive: all assays above

Cc1ccc(S(=O)(=O)NC(=O)NC2CCCCCCC2)cc1
inactive: all assays above

CCCC(O)C(CC)CO (stereo not given)
inactive: all assays above

COc1ccc2cc(CCC(C)=O)ccc2c1
inactive: all assays above

From PubChem BioAssay (NCATS)
